This is an account of results in article PMC7862700, “An all-to-all approach to the identification of sequence-specific readers for epigenetic DNA modifications on cytosine”.

Holding throughout (test): DAPPL (digital affinity profiling via proximity ligation, sequencing); 10 mM Tris-HCl pH 7.5, 50 mM NaCl, 1 mM DTT, 4% glycerol, room temperature, 30 min; GST-TFs on glutathione beads, 16-mer random dsDNA library, 0.1% formaldehyde crosslink after washing; high values mean tight binding
The target of test [1] is T1, FLI1 (Homo sapiens, UniProt Q01543 1-452).
T1 sequence: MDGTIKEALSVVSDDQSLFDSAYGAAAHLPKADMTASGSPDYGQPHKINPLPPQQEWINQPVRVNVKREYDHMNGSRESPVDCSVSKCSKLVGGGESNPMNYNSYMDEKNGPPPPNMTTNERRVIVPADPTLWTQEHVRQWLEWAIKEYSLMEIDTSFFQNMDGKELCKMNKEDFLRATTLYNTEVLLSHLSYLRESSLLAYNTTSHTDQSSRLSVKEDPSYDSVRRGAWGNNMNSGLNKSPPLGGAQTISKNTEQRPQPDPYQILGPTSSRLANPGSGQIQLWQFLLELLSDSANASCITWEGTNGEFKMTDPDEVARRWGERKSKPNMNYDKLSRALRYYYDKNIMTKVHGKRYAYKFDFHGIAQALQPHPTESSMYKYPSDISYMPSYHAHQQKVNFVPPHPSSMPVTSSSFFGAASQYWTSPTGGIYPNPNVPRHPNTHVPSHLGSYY
As to conditions: protein: recombinant; tags: N-terminal GST; dsDNA, one strand shown. In outline: (§1)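 The binding signal reported is, for every hexamer, its read frequency for a factor over its read frequency for the tag-only sample. Reads came from pools of yeast-expressed, GST-fused human transcription factors on glutathione beads, barcoded with DNA and mixed with that sample, which were incubated with 200 nmole of a random double-stranded 16-mer DNA library in Tris/NaCl/DTT/glycerol buffer at room temperature for 30 min. After washing, the pools were crosslinked with 0.1% formaldehyde, proximity-ligated with BsaI/T4 ligase for 1 h at 37 °C, PCR-amplified and sequenced on an Illumina NextSeq500.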

The target in test [2] is T2, ELK1 (Homo sapiens, UniProt P19419 1-428).
T2 sequence: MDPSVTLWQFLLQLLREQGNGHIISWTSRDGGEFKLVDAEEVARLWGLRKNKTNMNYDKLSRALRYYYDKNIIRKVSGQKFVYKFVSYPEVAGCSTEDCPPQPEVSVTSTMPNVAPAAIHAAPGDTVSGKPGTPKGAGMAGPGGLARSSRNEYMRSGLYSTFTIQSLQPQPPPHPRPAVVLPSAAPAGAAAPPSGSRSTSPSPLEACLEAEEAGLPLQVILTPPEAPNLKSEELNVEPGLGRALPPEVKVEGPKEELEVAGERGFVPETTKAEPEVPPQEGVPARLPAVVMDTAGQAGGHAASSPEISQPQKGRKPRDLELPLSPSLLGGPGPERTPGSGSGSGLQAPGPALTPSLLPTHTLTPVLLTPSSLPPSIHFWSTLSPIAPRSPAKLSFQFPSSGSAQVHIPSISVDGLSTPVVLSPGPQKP
The settings on record: protein: recombinant; tags: N-terminal GST; dsDNA, one strand shown. The method in brief: as §1

The target in test [3] is T3, GABPA (Homo sapiens, UniProt Q06546 1-454).
T3 sequence: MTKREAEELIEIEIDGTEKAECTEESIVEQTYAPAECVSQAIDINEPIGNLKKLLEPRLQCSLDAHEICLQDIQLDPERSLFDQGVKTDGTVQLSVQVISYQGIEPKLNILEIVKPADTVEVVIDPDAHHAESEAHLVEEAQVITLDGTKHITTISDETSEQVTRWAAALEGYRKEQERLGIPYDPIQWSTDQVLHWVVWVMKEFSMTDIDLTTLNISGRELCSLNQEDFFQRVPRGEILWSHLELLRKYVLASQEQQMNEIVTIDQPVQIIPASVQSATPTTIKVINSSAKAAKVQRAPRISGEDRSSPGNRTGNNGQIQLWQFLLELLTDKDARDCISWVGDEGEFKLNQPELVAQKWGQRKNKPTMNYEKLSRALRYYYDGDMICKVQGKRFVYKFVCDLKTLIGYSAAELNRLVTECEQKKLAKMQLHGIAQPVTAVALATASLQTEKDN
As to conditions: protein: recombinant; tags: N-terminal GST; dsDNA, one strand shown. In outline:
as §1

Test [4] deals with T4, ERG (Homo sapiens, UniProt P11308 1-479).
T4 sequence: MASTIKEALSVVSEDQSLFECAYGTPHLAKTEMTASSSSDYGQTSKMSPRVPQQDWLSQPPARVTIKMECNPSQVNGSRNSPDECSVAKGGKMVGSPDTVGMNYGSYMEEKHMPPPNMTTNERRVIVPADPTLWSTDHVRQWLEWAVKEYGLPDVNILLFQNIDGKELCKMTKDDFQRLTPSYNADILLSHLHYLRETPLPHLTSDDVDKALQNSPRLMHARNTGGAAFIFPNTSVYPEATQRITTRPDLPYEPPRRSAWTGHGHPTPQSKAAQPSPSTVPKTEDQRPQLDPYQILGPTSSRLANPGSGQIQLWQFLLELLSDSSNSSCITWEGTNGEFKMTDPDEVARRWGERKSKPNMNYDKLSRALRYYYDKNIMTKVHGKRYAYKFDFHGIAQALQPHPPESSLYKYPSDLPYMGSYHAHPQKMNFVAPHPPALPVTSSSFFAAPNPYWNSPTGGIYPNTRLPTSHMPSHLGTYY
The settings on record: protein: recombinant; tags: N-terminal GST; dsDNA, one strand shown. In outline:
as §1

Test [5] concerns the target ELF1 (Homo sapiens, UniProt P32519 1-619). The settings on record: protein: recombinant; tags: N-terminal GST; dsDNA, one strand shown. In outline: as §1
The target of test [6] is SPI1 (Homo sapiens, UniProt P17947 1-270). As to conditions: protein: recombinant; tags: N-terminal GST; dsDNA, one strand shown. In outline:
as §1

Test [7] deals with SPIB (Homo sapiens, UniProt Q01892 1-262). The settings on record: protein: recombinant; tags: N-terminal GST; dsDNA, one strand shown. The method in brief:
as §1

For test [8], the target named is T5, FEV (Homo sapiens, UniProt Q99581 1-238).
T5 sequence: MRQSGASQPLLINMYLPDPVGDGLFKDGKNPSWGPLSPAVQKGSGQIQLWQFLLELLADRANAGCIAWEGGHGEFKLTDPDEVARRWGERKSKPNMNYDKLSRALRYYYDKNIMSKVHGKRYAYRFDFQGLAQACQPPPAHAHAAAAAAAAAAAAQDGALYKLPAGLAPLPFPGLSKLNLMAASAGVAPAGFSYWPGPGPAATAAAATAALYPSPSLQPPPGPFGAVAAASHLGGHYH
As to conditions: protein: recombinant; tags: N-terminal GST; dsDNA, one strand shown. In outline:
as §1

The target in test [9] is ETV5 (Homo sapiens, UniProt P41161 1-510). As to conditions: protein: recombinant; tags: N-terminal GST; dsDNA, one strand shown. The method in brief:
as §1

The target in test [10] is HSF1 (Homo sapiens, UniProt Q00613 1-529). The settings on record: protein: recombinant; tags: N-terminal GST; chain copies: 3; dsDNA, one strand shown. In outline: as §1
Test [11] has as its target T6, SPIC (Homo sapiens, UniProt Q8N5J4 1-248).
T6 sequence: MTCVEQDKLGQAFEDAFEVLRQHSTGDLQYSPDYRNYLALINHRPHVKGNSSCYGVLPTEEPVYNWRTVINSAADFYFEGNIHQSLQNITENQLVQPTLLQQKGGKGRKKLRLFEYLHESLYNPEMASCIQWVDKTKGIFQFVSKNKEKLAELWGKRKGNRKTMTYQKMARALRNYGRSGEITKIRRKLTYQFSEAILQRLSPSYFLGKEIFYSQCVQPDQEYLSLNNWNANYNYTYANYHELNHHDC
The settings on record: protein: recombinant; tags: N-terminal GST; dsDNA, one strand shown. In outline: as §1

For test [12], the target named is ELF4 (Homo sapiens, UniProt Q99607 1-663). As to conditions: protein: recombinant; tags: N-terminal GST; dsDNA, one strand shown. The method in brief:
as §1

The target of test [13] is T7, ELK4 (Homo sapiens, UniProt P28324-2 1-405).
T7 sequence: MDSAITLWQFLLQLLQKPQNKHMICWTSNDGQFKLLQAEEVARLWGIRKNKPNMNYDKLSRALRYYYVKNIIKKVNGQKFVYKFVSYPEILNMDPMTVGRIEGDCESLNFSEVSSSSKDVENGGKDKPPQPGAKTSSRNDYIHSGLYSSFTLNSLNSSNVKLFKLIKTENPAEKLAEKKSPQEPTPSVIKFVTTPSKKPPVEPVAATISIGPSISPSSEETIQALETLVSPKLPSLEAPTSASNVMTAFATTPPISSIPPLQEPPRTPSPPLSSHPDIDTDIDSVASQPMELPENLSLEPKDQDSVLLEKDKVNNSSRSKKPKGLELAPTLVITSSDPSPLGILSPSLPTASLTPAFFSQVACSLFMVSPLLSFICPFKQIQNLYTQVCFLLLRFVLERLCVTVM
As to conditions: protein: recombinant; tags: N-terminal GST; dsDNA, one strand shown. The method in brief: as §1

The target of test [14] is T8, ETV2 (Homo sapiens, UniProt O00321 1-342).
T8 sequence: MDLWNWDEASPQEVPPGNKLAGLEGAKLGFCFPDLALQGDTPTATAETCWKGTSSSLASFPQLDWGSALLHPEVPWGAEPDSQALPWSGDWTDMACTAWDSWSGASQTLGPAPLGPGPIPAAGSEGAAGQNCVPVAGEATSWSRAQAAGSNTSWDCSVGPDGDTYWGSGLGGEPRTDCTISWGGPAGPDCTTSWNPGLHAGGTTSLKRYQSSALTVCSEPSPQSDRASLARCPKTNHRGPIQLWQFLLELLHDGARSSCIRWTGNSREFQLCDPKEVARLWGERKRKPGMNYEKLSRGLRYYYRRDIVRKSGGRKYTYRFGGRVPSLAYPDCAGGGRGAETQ
As to conditions: protein: recombinant; tags: N-terminal GST; dsDNA, one strand shown. The method in brief:
as §1

Test [15] deals with T9, ELF3 (Homo sapiens, UniProt P78545 1-371).
T9 sequence: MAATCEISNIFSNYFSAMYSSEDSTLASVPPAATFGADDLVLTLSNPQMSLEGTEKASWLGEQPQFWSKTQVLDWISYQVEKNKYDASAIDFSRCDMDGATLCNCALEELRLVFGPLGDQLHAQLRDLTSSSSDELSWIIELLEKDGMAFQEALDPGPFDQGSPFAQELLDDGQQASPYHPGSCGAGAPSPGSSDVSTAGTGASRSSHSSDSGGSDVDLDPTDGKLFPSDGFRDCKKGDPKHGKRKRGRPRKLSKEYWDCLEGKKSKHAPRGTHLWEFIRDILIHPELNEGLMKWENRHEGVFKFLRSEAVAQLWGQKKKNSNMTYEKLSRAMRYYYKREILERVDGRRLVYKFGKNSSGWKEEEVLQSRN
The settings on record: protein: recombinant; tags: N-terminal GST; dsDNA, one strand shown. The method in brief:
as §1

Test [16] concerns the target ETV1 (Homo sapiens, UniProt P50549 1-477). As to conditions: protein: recombinant; tags: N-terminal GST; dsDNA, one strand shown. The method in brief:
as §1

Chain of ELF1 (P32519 whole entry): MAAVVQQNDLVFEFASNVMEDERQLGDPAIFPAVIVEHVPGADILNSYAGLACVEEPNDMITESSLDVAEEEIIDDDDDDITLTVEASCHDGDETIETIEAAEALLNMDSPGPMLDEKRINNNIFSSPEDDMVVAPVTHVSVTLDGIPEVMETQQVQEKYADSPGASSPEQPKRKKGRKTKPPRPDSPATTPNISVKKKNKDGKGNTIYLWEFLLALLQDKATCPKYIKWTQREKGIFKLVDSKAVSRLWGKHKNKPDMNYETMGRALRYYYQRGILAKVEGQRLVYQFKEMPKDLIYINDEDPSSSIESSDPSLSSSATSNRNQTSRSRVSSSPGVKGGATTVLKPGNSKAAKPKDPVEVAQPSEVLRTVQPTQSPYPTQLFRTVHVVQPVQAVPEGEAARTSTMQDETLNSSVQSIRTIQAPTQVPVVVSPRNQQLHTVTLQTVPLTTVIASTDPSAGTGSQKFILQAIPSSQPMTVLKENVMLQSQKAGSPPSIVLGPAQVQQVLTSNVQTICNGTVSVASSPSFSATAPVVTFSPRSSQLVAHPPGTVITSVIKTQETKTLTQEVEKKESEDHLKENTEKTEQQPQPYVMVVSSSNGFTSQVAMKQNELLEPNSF
Chain of ETV1 (P50549 whole entry): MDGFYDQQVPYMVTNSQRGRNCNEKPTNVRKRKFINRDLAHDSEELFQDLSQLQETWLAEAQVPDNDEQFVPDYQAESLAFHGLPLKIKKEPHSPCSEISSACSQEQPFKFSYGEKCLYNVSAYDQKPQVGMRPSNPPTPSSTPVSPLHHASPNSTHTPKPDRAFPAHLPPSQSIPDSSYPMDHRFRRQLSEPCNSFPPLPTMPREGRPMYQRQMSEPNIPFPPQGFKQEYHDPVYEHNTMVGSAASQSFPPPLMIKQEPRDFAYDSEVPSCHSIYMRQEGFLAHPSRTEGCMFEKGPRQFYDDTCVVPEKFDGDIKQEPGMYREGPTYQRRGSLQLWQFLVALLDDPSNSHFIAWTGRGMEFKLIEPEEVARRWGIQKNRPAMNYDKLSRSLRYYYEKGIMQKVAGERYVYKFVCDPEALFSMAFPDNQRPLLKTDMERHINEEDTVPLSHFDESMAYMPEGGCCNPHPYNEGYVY
Chain of SPIB (Q01892 whole entry): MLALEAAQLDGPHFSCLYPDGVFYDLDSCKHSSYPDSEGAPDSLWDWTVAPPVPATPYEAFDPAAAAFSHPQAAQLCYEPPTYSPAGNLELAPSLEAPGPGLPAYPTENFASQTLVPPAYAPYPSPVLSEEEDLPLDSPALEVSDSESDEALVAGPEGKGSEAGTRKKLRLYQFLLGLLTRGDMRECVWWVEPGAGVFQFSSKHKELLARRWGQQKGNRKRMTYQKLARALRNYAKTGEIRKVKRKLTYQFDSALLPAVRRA
Chain of ELF4 (Q99607 whole entry): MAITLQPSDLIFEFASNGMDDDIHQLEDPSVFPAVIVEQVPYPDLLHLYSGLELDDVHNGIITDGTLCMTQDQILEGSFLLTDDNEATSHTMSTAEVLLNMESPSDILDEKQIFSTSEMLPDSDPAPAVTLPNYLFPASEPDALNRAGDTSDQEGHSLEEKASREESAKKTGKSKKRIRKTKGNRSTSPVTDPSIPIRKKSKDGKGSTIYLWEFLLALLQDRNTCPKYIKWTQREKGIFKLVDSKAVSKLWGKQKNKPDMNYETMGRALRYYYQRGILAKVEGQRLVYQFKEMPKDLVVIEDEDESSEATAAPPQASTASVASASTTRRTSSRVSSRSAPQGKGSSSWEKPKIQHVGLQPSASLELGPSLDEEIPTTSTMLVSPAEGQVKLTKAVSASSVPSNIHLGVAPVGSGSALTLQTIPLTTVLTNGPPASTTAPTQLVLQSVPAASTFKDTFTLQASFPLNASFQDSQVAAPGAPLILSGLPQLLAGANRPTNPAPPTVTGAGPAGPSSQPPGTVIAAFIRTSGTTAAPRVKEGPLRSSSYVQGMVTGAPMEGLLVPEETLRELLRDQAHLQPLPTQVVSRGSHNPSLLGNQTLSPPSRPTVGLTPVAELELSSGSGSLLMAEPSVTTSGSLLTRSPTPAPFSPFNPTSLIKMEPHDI
Chain of ETV5 (P41161 whole entry): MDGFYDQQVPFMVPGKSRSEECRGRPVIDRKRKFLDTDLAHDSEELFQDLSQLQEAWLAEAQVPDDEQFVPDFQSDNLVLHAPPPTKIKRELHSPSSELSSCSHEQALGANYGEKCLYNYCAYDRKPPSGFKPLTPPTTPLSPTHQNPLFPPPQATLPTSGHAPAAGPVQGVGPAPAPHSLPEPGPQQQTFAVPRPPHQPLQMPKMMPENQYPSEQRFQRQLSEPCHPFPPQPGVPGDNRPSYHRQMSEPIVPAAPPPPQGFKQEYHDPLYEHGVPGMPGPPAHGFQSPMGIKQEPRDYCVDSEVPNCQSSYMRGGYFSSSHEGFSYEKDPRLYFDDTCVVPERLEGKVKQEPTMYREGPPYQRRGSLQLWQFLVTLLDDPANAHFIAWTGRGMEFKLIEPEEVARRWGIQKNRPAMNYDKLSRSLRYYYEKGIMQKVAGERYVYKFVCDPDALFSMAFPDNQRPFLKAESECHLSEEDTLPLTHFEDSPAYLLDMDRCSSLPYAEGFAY
Chain of HSF1 (Q00613 whole entry): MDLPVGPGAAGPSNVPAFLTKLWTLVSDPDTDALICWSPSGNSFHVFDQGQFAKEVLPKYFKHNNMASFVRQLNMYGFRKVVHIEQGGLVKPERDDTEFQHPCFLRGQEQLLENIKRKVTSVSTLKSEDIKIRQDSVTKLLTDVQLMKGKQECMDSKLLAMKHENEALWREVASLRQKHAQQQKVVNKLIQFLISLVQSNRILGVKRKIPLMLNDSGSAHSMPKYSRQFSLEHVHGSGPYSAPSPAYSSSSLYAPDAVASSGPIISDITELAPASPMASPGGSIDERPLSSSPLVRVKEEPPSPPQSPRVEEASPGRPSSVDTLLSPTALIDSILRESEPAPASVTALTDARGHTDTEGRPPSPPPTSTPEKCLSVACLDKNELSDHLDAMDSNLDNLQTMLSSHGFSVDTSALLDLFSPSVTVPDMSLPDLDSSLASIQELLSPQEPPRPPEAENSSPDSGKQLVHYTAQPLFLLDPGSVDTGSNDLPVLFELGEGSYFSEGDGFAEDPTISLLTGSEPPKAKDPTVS

With CCTGGG, the binding signal is 1.16 fold enrichment (6-mer frequency, TF over GST control) in [1]; 1.18 fold enrichment (6-mer frequency, TF over GST control) in test [2]; 1.15 fold enrichment (6-mer frequency, TF over GST control) in test [3]; 1.16 fold enrichment (6-mer frequency, TF over GST control) in test [4]; 1.18 fold enrichment (6-mer frequency, TF over GST control) in test [5]; 1.11 fold enrichment (6-mer frequency, TF over GST control) in test [6]. Also, the binding signal in test [7] is 1.08 fold enrichment (6-mer frequency, TF over GST control); in test [8] it was 1.05 fold enrichment (6-mer frequency, TF over GST control); in test [9], 1.05 fold enrichment (6-mer frequency, TF over GST control); in [10], 1.01 fold enrichment (6-mer frequency, TF over GST control); in test [11], 1.05 fold enrichment (6-mer frequency, TF over GST control); in test [12], 1.09 fold enrichment (6-mer frequency, TF over GST control). Also, the binding signal in test [13] is 1.08 fold enrichment (6-mer frequency, TF over GST control); in test [14], 1.29 fold enrichment (6-mer frequency, TF over GST control); in [15], 1.06 fold enrichment (6-mer frequency, TF over GST control); in test [16] it was 1.16 fold enrichment (6-mer frequency, TF over GST control).
